Jurkat NFkB inh – inhibitors of induced NF-kB luciferase reporter, primary screen, TCR NF-kB activation inhibitor project, cell-based, luminescence, uHTS. Jurkat, PMA/ionomycin-induced NF-kB luciferase reporter. AID 435003, 2010. inhibition, % at 4 µM. 0.53% of 330,000 active; in the data active = inhibition above about 50%
Beta apoptosis – inhibitors of cytokine-induced beta cell apoptosis, primary screen, luminescence | 0.8% of 300,000 active | protection from apoptosis, % (no concentration beside the values) | INS-1E cytokine-induced death, ATP luminescence, 48 h; percent of positive-control rescue, neutral wells zero;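 active = Every replicate reaches about 75%, or at least half do and their mean reaches it too, limit read from the data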;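 also: 0% = cytokine-treated negative control wells and 100% = positive control rescue; higher means more ATP so stronger rescue from cytokine killing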
697 NFkB inh – inhibitors of PMA/ionomycin-induced NF-kB reporter, 697 cells, primary screen, B-cell NF-kB inhibitor project, cell-based, luminescence, uHTS; inhibition, % at 4 µM; 697 B-cell NF-kB luciferase reporter, 16 h; 0.33% of 330,000 active; in the data active = inhibition above about 35%
Gli-Sufu block – Gli-Sufu pathway antagonists, primary screen, luciferase luminescence, Sufu-KO-LIGHT cells, uHTS. Sufu-KO-LIGHT fibroblasts, Gli luciferase reporter luminescence. inhibition, % at 5 µM. 0.74% of 340,000 active. AID 588413, 2011;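 active = inhibition above about 55%, limit read from the data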;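 also: 0% = DMSO-treated cells and 100% = wells with medium but no cells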
Jurkat NFkB conf – PMA/ionomycin-induced NF-kB reporter inhibitors, Jurkat retest, confirmation, T-cell NF-kB inhibitor project, cell-based, luminescence, single concentration; inhibition, % at 4 µM; 27% of 2,700 active; shares compounds with Jurkat NFkB inh; Jurkat NF-kB luciferase, 16 h;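 active = inhibition reaching about 45% at 4 µM in either replicate, limit read from the data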;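 also: plate controls were PMA/ionomycin stimulated DMSO wells for no effect and unstimulated DMSO wells for full effect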
An asterisk follows results filed as active. A selection: hits, their analogues and other compounds. The true share with any hit is near 1.8%.

How did COc1ccc(C2c3c(ccc4ccccc34)Oc3ncn4nc(Cc5ccccc5)nc4c32)cc1OC (configuration not stated) do in these assays?
Jurkat NFkB inh: 44; Beta apoptosis: -17; 697 NFkB inh: 2; Gli-Sufu block: 5

How did NC(N)=NN=C1CCCCCCCCCCC1 do in these assays?
Jurkat NFkB inh: 69*; Beta apoptosis: 19; 697 NFkB inh: -44; Gli-Sufu block: 3; Jurkat NFkB conf: 24

How did COc1ccc(C2=NOC(C(=O)NCc3ccc(F)cc3)C2)cc1OC (configuration not stated) do in these assays?
Jurkat NFkB inh: 78*; Beta apoptosis: 21; 697 NFkB inh: 27; Gli-Sufu block: 44; Jurkat NFkB conf: 58*

Results for CN1C(=S)SC(N(O)C(=O)Nc2cccc3ccccc23)C1(C)C (configuration not stated) ?
Jurkat NFkB inh: 18; Beta apoptosis: 1; 697 NFkB inh: 4; Gli-Sufu block: 6

What do the screens show for `COc1ccc(N2CC(C(=O)N/N=C/c3ccc(C)cc3)CC2=O)cc1` (configuration not stated)?
Jurkat NFkB inh: 55*; Beta apoptosis: 3; 697 NFkB inh: -37; Gli-Sufu block: 4; Jurkat NFkB conf: 18

How did O=C(COC(=O)c1cc([N+](=O)[O-])ccc1N1CCOCC1)c1ccc(Br)cc1 do in these assays?
Jurkat NFkB inh: 13; Beta apoptosis: 2; 697 NFkB inh: -16; Gli-Sufu block: 9

How did Cn1c(N)c(C(=O)Nc2ccc3ccccc3c2)sc1=S do in these assays?
Jurkat NFkB inh: -163; Beta apoptosis: -5; 697 NFkB inh: -112; Gli-Sufu block: -73; Jurkat NFkB conf: -26

How did O=C(N/N=C/c1c(O)ccc2ccccc12)c1ccc(Br)o1 do in these assays?
Jurkat NFkB inh: 52*; Beta apoptosis: 102*; 697 NFkB inh: -2; Gli-Sufu block: 66*; Jurkat NFkB conf: 62*

How did COc1cccc(N=Nc2ccc3cccnc3c2O)c1 do in these assays?
Jurkat NFkB inh: 95*; Beta apoptosis: 90*; 697 NFkB inh: -124; Gli-Sufu block: -5; Jurkat NFkB conf: 20

How did O=C(NCc1ccccc1)C1=C[C@@H](c2csc3ccccc23)C[C@@H](OCc2ccc(CO)cc2)O1 do in these assays?
Jurkat NFkB inh: 16; Beta apoptosis: 123*; 697 NFkB inh: 20; Gli-Sufu block: 14

What do the screens show for `COC(=O)/C(=C\Nc1ccc(Cl)cc1Cl)NC(=O)c1ccc(OC)cc1`?
Jurkat NFkB inh: 66*; Beta apoptosis: 29; 697 NFkB inh: -2; Gli-Sufu block: -5; Jurkat NFkB conf: -1

What do the screens show for `Cc1c(C(=O)OC2CCC(C)CC2)[nH]c2c1C(=O)CCC2` (configuration not stated)?
Jurkat NFkB inh: -215; Beta apoptosis: 10; 697 NFkB inh: -218; Gli-Sufu block: -139; Jurkat NFkB conf: -120

What do the screens show for `CCOC(=O)c1ccc(Nc2cnc3ccccc3n2)cc1`?
Jurkat NFkB inh: -150; Beta apoptosis: 5; 697 NFkB inh: -116; Gli-Sufu block: -35; Jurkat NFkB conf: -116

How did CCc1ccc(S(=O)(=O)/N=C2\C=C(Nc3ccc(O)cc3)C(=O)c3ccccc32)cc1 do in these assays?
Jurkat NFkB inh: 54*; Beta apoptosis: 115*; 697 NFkB inh: -8; Gli-Sufu block: 88*; Jurkat NFkB conf: 52*

How did O=C(COC(=O)c1cn(-c2ccccc2)nc1-c1ccccc1)c1ccc([N+](=O)[O-])cc1 do in these assays?
Jurkat NFkB inh: 3; Beta apoptosis: 4; 697 NFkB inh: 13

Results for COc1cc(NC(=S)Nc2cccnc2)cc(OC)c1 ?
Jurkat NFkB inh: -1; Beta apoptosis: 2; 697 NFkB inh: -21; Gli-Sufu block: 3

Results for CC(C)c1ccc(/C=C2\C(=N)N3N=C(CC(=O)N4CCCCC4)SC3=NC2=O)cc1 ?
Jurkat NFkB inh: -3; Beta apoptosis: 4; 697 NFkB inh: 6; Gli-Sufu block: -6

How did COc1ccc(N(Cc2cc3ccccc3[nH]c2=O)S(=O)(=O)c2ccc(C)cc2)cc1 do in these assays?
Jurkat NFkB inh: -5; Beta apoptosis: -4; 697 NFkB inh: -13; Gli-Sufu block: -20

How did Cc1ccc(NC(=O)NC(=O)CN2CCN(c3ccc(O)cc3)CC2)c(C)c1 do in these assays?
Jurkat NFkB inh: -7; Beta apoptosis: 3; 697 NFkB inh: -41; Gli-Sufu block: 20

How did C[C@H](NS(=O)(=O)c1ccccc1)C(=O)N1CCN(C(c2ccccc2)c2ccccc2)CC1 do in these assays?
Jurkat NFkB inh: -14; Beta apoptosis: -1; 697 NFkB inh: -25; Gli-Sufu block: -1

What do the screens show for `CCOC(=O)c1[nH]c(C)c(C(=O)Nc2cc(OC)ccc2OC)c1C`?
Jurkat NFkB inh: 70*; Beta apoptosis: 16; 697 NFkB inh: 7; Gli-Sufu block: 6; Jurkat NFkB conf: 46

How did COc1ccccc1/C=N/N1C(=O)C(CC(=O)Nc2ccc([N+](=O)[O-])cc2OC)SC1=Nc1cccc(C)c1C (configuration not stated) do in these assays?
Jurkat NFkB inh: 69*; Beta apoptosis: 3; 697 NFkB inh: -101; Jurkat NFkB conf: 22

How did N/C(=N\OC(=O)CCC(=O)O)c1ncc(C(F)(F)F)cc1Cl do in these assays?
Jurkat NFkB inh: -25; 697 NFkB inh: 8; Gli-Sufu block: 3

Results for CCOC(=O)/C=C/S(=O)(=O)c1ccc(NC(C)=O)cc1 ?
Jurkat NFkB inh: 53*; Beta apoptosis: 23; 697 NFkB inh: 20; Gli-Sufu block: 9; Jurkat NFkB conf: 38

How did C[C@]12CCC3C(CC[C@H]4CCCC[C@]34C)C1CC[C@@]2(O)CNCCO (some centres not stated) do in these assays?
Jurkat NFkB inh: 56*; Beta apoptosis: 2; 697 NFkB inh: 7; Gli-Sufu block: 10; Jurkat NFkB conf: 17

How did Cc1ccc(C)c(C(=O)CN2C(=O)NC3(CCC(C)CC3)C2=O)c1 (configuration not stated) do in these assays?
Jurkat NFkB inh: 64*; Beta apoptosis: -4; 697 NFkB inh: -68; Gli-Sufu block: -4; Jurkat NFkB conf: 8

What do the screens show for `COc1ccc(CC(=O)NCc2ccc(-n3cccc3)cc2)cc1OC`?
Jurkat NFkB inh: 55*; Beta apoptosis: 39; 697 NFkB inh: -48; Gli-Sufu block: -7; Jurkat NFkB conf: 18

Results for O=C(CSc1nnc(-c2ccc(Br)cc2)o1)Nc1cccc(C(=O)O)c1 ?
Jurkat NFkB inh: 75*; Beta apoptosis: -3; 697 NFkB inh: 8; Gli-Sufu block: -53; Jurkat NFkB conf: 18

How did Nc1nc(-c2ccc3ccccc3c2)cs1 do in these assays?
Jurkat NFkB inh: -159; 697 NFkB inh: -114; Gli-Sufu block: -98; Jurkat NFkB conf: -20

What do the screens show for `c1csc(-c2nnc(-c3ccc(N4CCOCC4)cc3)o2)c1`?
Jurkat NFkB inh: -151; Beta apoptosis: -1; 697 NFkB inh: -242; Gli-Sufu block: -123; Jurkat NFkB conf: -63

What do the screens show for `CN1/C(=C\C(=O)C[n+]2cccc(C(N)=O)c2)C(C)(C)c2ccccc21`?
Jurkat NFkB inh: 22; 697 NFkB inh: 1; Gli-Sufu block: 0

Compound activity (PubChem BioAssay)
